# Test results taken from publication PMC12670160, “A drug-repurposing screen of FDA- and EMA-approved drugs identifies two NF-κB inhibitors active against eumycetoma” (Journal of Antimicrobial Chemotherapy, 2025).
# Where a name gives a salt, the structure may show the parent alone. Read-outs that look alike come from different tables or passages of the source. The whole screen tested about 5,300 compounds, of which about 130 (2.5%) showed an effect of 50% or more. This is one part of a sample in which strong results are shown more often than they occur. Peptide text beside a SMILES is read from it. * marks the point of attachment. PhAc = O=C(Cc1ccccc1)*
# Test system: M. mycetomatis strain mm55
# Conditions: primary screen, metabolic activity vs growth control, 96 h, 2 µM, inhibitor
# [1] = Madurella mycetomatis metabolic activity at 2µM (%)
Compound,% viability [%],% viability [1] [%]
"CCC(C/C=C/c1ccccc1)(c1ccccc1)N(C)CC1CC1 (stereo not drawn) [ONC0003075, igmesine]",61.21,–
"CC(=O)N(O)[C@@H]1c2cc(C#N)ccc2OC(C)(C)[C@H]1O [ONC0004430, y26763]",123.9,–
"O=C(OOC(=O)c1ccccc1)c1ccccc1 [ONC0003111, benzoyl peroxide]",80.87,–
OCCCNc1cc(-c2ccnc(Nc3cccc(Cl)c3)n2)ccn1 [cgp60474],9.09,–
"Cc1c(N)nc([C@H](CC(N)=O)NC[C@H](N)C(N)=O)nc1C(=O)N[C@H](C(=O)N[C@H](C)[C@@H](O)[C@H](C)C(=O)N[C@H](C(=O)NCCc1nc(-c2nc(C(=O)NCCCNCCCCN)cs2)cs1)[C@@H](C)O)[C@@H](O[C@@H]1O[C@@H](CO)[C@@H](O)[C@H](O)[C@@H]1O[C@@H]1O[C@H](CO)[C@@H](O)[C@H](OC(N)=O)[C@@H]1O)c1cnc[nH]1 [ONC0002990, bleomycetin]",3.217,–
"CCC(=O)NO [ONC0002308, zami633]",45.69,–
"CCCCCCCCCCCCCCCC(=O)OC1C(SC)OC(C(NC(=O)C2CC(CCC)CN2C)C(C)Cl)C(O)C1O (centres unmarked) [ONC0004643, clindamycin palmitate hcl]",84.71,–
"Fc1cc(F)c2c(c1)[C@H]1C=CC[C@H]1C(c1cccnc1)N2 (mixture of isomers) [ONC0005186, golgicide a]",78.39,–
"CCN(CC)C(=O)Nc1ccc(OCC(O)CNC(C)(C)C)c(C(C)=O)c1 (stereo not drawn) [ONC0002160, celiprolol]",87.56,–
"CNc1nc(-c2ccc3c(N)n[nH]c3c2)cc(N2C[C@@H](C(=O)NC3CCCCC3)CC[C@H]2C)n1 [ONC0002484, gsk2334470]",37.41,–
"N[C@@H](CC(=O)N1CCn2c(nnc2C(F)(F)F)C1)Cc1cc(F)c(F)cc1F [ONC0004045, sitagliptin phosphate]",93.31,–
"CCOc1nc2cccc(C(=O)OC(C)OC(=O)OC3CCCCC3)c2n1Cc1ccc(-c2ccccc2-c2nnn[nH]2)cc1 (centres unmarked) [ONC0004302, candesartan cilextil]",98.1,–
"CC1(C)[C@@H](O)CC[C@]2(C)[C@H]3C(=O)C=C4[C@@H]5C[C@@](C)(C(=O)O)CC[C@]5(C)CC[C@@]4(C)[C@]3(C)CC[C@@H]12 [ONC0003205, enoxolone]",101.1,–
"O=c1[nH]c(=O)n([C@H]2C[C@H](O)[C@@H](CO)O2)cc1Br [ONC0001774, 5brdu]",105.2,–
"CN(C)c1ccc(/C=C2\CCCN=C2c2cccnc2)cc1 [ONC0002266, dmabanabaseine]",49.52,–
"CN1CCN(CCCN2c3ccccc3Sc3ccc(C(F)(F)F)cc32)CC1 [ONC0003239, trifluoperazine hydrochloride]",119.8,–
"COc1cccc(/C=N/C=N/c2cccc(OC)c2)c1 [ONC0002505, dmeob]",75.27,–
"COc1ccc([C@]2(O)CC[C@@H](N3CC[C@@H](NC(=O)CNC(=O)c4cccc(C(F)(F)F)c4)C3)CC2)cn1 [ONC0000726, incb 3284]",81.5,–
"CC(C)OC(=O)CNC(=O)[C@H](CS)NC(=O)CC[C@H](N)C(=O)O [ONC0002985, glutathionemonoisopropylester]",70.59,–
"O=C1OC2(c3cc(I)c(O)c(I)c3Oc3c2cc(I)c(O)c3I)c2c(Cl)c(Cl)c(Cl)c(Cl)c21 [ONC0002983, rosebengallactone]",–,60.55

Compound,% viability [%],% viability [1] [%]
"CCCCCCCCCCCCOS(=O)(=O)O [ONC0004120, dodecylsulfate]",–,112
"CCOC(=O)CNC(=O)[C@@H]1CCCN1C(=O)Cc1ccccc1 [ONC0001144, omberacetam] (PhAc-Pro-Gly-OEt)",45.25,–
"O=C(O)CCC(=O)O [ONC0003714, succinic acid]",98.68,–
"C[C@]12C=CC(=O)C=C1CCC1C2[C@@H](O)C[C@@]2(C)C1CC[C@]2(O)C(=O)CO (some centres unmarked) [ONC0005351, prednisolone]",112.6,–
"c1cnc(NCc2ccc(CNc3ncccn3)cc2)nc1 [ONC0002000, msx122]",83.13,–
"C=Cc1c(C)c2cc3nc(c(CC(=O)O)c4[nH]c(cc5nc(cc1[nH]2)C(C)=C5CC)c(C)c4C(=O)O)C(CCC(=O)O)C3C (stereo not drawn) [ONC0000409, chlorophyllin chlorin e6]",49.9,–
"CC[C@]12CCCN3CCc4c(n(c5ccccc45)C(=O)C1)[C@@H]32 [ONC0003441, eburnamonine]",44.28,–
"c1ccc(-c2ccc(CNc3nc(-c4ccccn4)nnc3-c3ccccc3)cc2)cc1 [ONC0001674, ml228]",2.835,–
"CCOc1ccc2nc(SCCN3CCOCC3)[nH]c2c1 [ONC0001849, fabomotizole hydrochloride]",108.3,–
"O=C(CCCCCCC(=O)NO)NO [ONC0001756, sbha]",85.39,–
"Cc1ccc(C(C)C)c(OC=C2NCCN2)c1 [ONC0005561, tymazoline]",90.75,–
CCCCC(CC)CNC(=N)NC(=N)NCCCCCCNC(=N)NC(=N)NCC(CC)CCCC (centres unmarked) [Alexidine dihydrochloride],2.643,–
"COc1ccc(NS(=O)(=O)c2ccc(N)cc2)nn1 [ONC0000622, sulfamethoxypyridazine]",113.3,–
"CC[C@@]1(O)C(=O)OCc2c1cc1n(c2=O)Cc2cc3c(N)cccc3nc2-1 [ONC0005467, 9aminocamptothecin]",102.4,–
"CCCCCCCCCC(=O)OCCN1CCN(CCCN2c3ccccc3Sc3ccc(C(F)(F)F)cc32)CC1 [ONC0003289, fluphenazine decanoate]",48.22,–
"O=c1[nH]cnc2c([C@@H]3N[C@H](CO)[C@@H](O)[C@H]3O)c[nH]c12 [ONC0001813, forodesine hydrochloride]",95.12,–
"CC12CCC(C(Br)C1=O)C2(C)C (stereo not drawn) [ONC0003727, 3bromocamphor]",127.8,–
"CC(C)(C)[C@@]1(O)CCN2C[C@@H]3c4ccccc4CCc4cccc(c43)[C@H]2C1 [ONC0002006, butaclamolhcl]",90.12,–
"CO/N=C(/C(=O)NC1C(=O)N2C(C(=O)O)=C(C[N+]3(C)CCCC3)CSC12)c1csc(N)n1 (stereo not drawn) [ONC0000506, cefepime hydrochloride]",66.95,–
"Cc1ccc2c(c1)c1c(n2CCc2ccc(C)nc2)CCN(C)C1.Cl.Cl [ONC0000365, latrepirdine dimebon dihydrochloride]",70.26,–

Compound,% viability [%],% viability [1] [%]
"CSC[C@H](N)C(=O)O [ONC0003388, smethylcysteine]",83.56,–
"CC(C)c1ccc(C(=O)NC(=N)N)cc1S(C)(=O)=O [ONC0004136, cariporide]",93.97,–
"C[C@@H](O)[C@H](N)C(=O)N1CCC[C@H]1C(=O)N1CCC[C@H]1C(=O)N[C@H](C(N)=O)[C@@H](C)O [ONC0002215, rapastinel trifluoroacetate] (H-TPPT-NH2)",53.54,–
"N[C@@H](CC(=O)N1CCn2c(nnc2C(F)(F)F)C1)Cc1n[nH]c2c(F)c(F)ccc12 [ONC0001660, pk44 phosphate]",33.36,–
"O=CN1CCC(C(=O)NCCN2CCC(=C3c4ccccc4C=Cc4ccccc43)CC2)CC1 [ONC0001856, at1015]",84.57,–
"O=C(O)c1cc(/N=N/c2ccc(S(=O)(=O)Nc3ccccn3)cc2)ccc1O [ONC0000599, sulfasalazine]",109.1,–
"c1ccc(C(O[C@@H]2CCCN(CCc3ccc4c(c3)OCO4)C2)c2ccccc2)cc1 [ONC0003094, zamifenacin]",77.83,–
"CC[C@]12CCCN3CCc4c(n(c5ccccc45)[C@@](O)(C(=O)OC)C1)[C@@H]32 [ONC0003425, vincamine]",89.22,–
"O=C(O)/C(Cc1ccccc1[N+](=O)[O-])=N/Nc1nc(-c2ccc(Cl)c(Cl)c2)cs1 [ONC0005147, 4egi1]",73.1,–
"CC1(C)Oc2ccc(C#N)cc2[C@H](N(Cc2ncc[nH]2)c2ccc(Cl)cc2)[C@H]1O [ONC0001872, bms191095]",47.09,–
"O=c1[nH]ccc2cc(OC3CCNCC3)ccc12 [ONC0001198, sar407899 hydrochloride]",94.6,–
"O=C1CN(/N=C/c2ccc(-c3ccc([N+](=O)[O-])cc3)o2)C(O)=N1 [ONC0003073, dantrolene]",104.9,–
"COC(=O)c1cc(OC)c2c(c1-c1c(C(=O)OC)cc(OC)c3c1OCO3)OCO2 [ONC0003333, bifendate]",41.54,–
"OC[C@H]1O[C@H](O[C@H]2O[C@H](CO)[C@@H](O)[C@H](O)[C@H]2O)[C@H](O)[C@@H](O)[C@@H]1O [ONC0003487, trehalose]",42.59,–
"CCS(=O)(=O)N(C)[C@H]1c2cc(C#N)ccc2OC(C)(C)[C@@H]1O [ONC0002693, chromanol293b3r4s]",103.9,–
"CN(C)[C@@H]1C(=O)C(C(N)=O)C(=O)[C@@]2(O)C(=O)C3C(=O)c4c(O)ccc(Cl)c4[C@@H](O)[C@H]3C[C@@H]12 (stereo partly drawn) [ONC0000432, demeclocycline hydrochloride]",77.24,–
"Cc1ccc(NC2=CC(=O)c3sc(C)nc3C2=O)cc1 [ONC0003545, ryuvidine]",94.75,–
"NC[C@@H]1O[C@H](O[C@H]2[C@@H](O)[C@H](O[C@@H]3[C@@H](O)[C@H](N)C[C@H](N)[C@H]3O[C@H]3O[C@H](CO)[C@@H](O)[C@H](O)[C@H]3N)O[C@@H]2CO)[C@H](N)[C@@H](O)[C@@H]1O [ONC0005310, paromomycin]",134.8,–
"Cc1cccc(NC(=O)N[C@@H]2N=C(c3ccccc3)c3ccccc3N(CC(=O)c3ccccc3C)C2=O)c1 [ONC0005568, ym022]",88.21,–
